According to the supplement of paper PMC10849652:
The full data set covers some 8,800 targets. This sample favours those with a hit. About 0.5% of all pairs of compound and target were hits.

Legend:
Assay in all cases: log2 fold change, soluble protein after heating vs DMSO (PISA); higher = thermal stabilisation; K562 lysate, 10 uM; active = over 0.2 and 3.5 SD of the protein, either way, in both replicates (recomputed)
ibrutinib = compound: C=CC(=O)N1CCC[C@@H](n2nc(-c3ccc(Oc4ccccc4)cc3)c3c(N)ncnc32)C1 [ibrutinib]
Procedure, shortened: (§1)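 Thermal stability, expressed as log-two fold change relative to solvent controls, is given from duplicates. Crude K562 extract in PBS pH 7.4 with 1 mM MgCl2, at 1 mg/mL protein, was treated with 10 μM compound for 30 min and heated in aliquots for 3 min across 48°C-58°C. After pooling, adjustment to 0.5% NP-40 at 4°C and centrifugation at 21,000xg for 90 min, supernatant protein was measured by TMTpro 16plex LC-MS/MS with channel sums equalised.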

[1] = compound: CC(=O)c1cnc2ccc(-c3cc(Cl)c(O)c(Cl)c3)nc2c1N[C@H]1CC[C@H](CN(C)C)CC1
Procedure, shortened: as §1

ralimetinib = compound: CC(C)(C)Cn1c(N)nc2ccc(-c3[nH]c(C(C)(C)C)nc3-c3ccc(F)cc3)nc21 [ralimetinib]
Procedure, shortened: as §1

[2] = compound: CC(C)(O)CC(=O)NCCn1ccc2ncnc(Nc3ccc(Oc4cccc(C(F)(F)F)c4)c(Cl)c3)c21
Procedure, shortened: as §1

[3] = compound: CC(C)C1=C2N=C(C=C(N2N=C1)NCC3=CC=CC=C3)NCCCCCCN
Procedure, shortened: as §1

[4] = compound: CC1=C(C(CC(=O)N1)C2=CC=C(C=C2)C(F)(F)F)C(=O)NC3=C(C=C4C(=C3)C=NN4)F
Procedure, shortened: as §1

[5] = compound: CC1=C(C2=C(C=C1)C(=O)C3=CC=CC=C3N2CCCN)C
Procedure, shortened: as §1

[6] = compound: CC1=C(C=C(C=C1)NC(=O)C2=CC(=CC=C2)C(C)(C)C#N)NC3=CC4=C(C=C3)N=CN(C4=O)C
Procedure, shortened: as §1

[7] = compound: CC1=C(C=C(C=C1)NC(=O)C2=CC(=CC=C2)N(C)C)NC(=O)C3=CC=C(C=C3)O
Procedure, shortened: as §1

[8] = compound: CC1=CC=C(C=C1)SC2=C3C=C(SC3=CN=C2)C(=O)N
Procedure, shortened: as §1

vemurafenib = compound: CCCS(=O)(=O)Nc1ccc(F)c(C(=O)c2c[nH]c3ncc(-c4ccc(Cl)cc4)cc23)c1F [vemurafenib]
Procedure, shortened: as §1

[9] = compound: CCCS(=O)(=O)Nc1ccc(F)c(C(=O)c2c[nH]c3ncc(Cl)cc23)c1F
Procedure, shortened: as §1

barasertib = compound: CCN(CCCOc1ccc2c(Nc3cc(CC(=O)Nc4cccc(F)c4)[nH]n3)ncnc2c1)CCOP(=O)(O)O [barasertib]
Procedure, shortened: as §1

[10] = compound: CC[C@@H]1C(=O)N(C)c2cnc(Nc3ccc(C(=O)NC4CCN(C)CC4)cc3OC)nc2N1C1CCCC1
Procedure, shortened: as §1

volasertib = compound: CC[C@@H]1C(=O)N(C)c2cnc(Nc3ccc(C(=O)N[C@H]4CC[C@H](N5CCN(CC6CC6)CC5)CC4)cc3OC)nc2N1C(C)C [volasertib]
Procedure, shortened: as §1

[11] = compound: CCn1c(C(=O)N(C2CC2)C2CC2)cc2c3c(ncn3C)c(Nc3cc(C)n(C)n3)nc21
Procedure, shortened: as §1

[12] = compound: CCn1cc(-c2ccnc3[nH]c(-c4cccc(CN(C)C)c4)cc23)c(-c2ccc(NC(=O)N(C)C)cc2)n1
Procedure, shortened: as §1

[13] = compound: CN1CCC(CNc2ccc3ncc(-c4cccc(OC(F)(F)F)c4)n3n2)CC1
Procedure, shortened: as §1

saracatinib = compound: CN1CCN(CCOc2cc(OC3CCOCC3)c3c(Nc4c(Cl)ccc5c4OCO5)ncnc3c2)CC1 [saracatinib]
Procedure, shortened: as §1

sotrastaurin = compound: CN1CCN(c2nc(C3=C(c4c[nH]c5ccccc45)C(=O)NC3=O)c3ccccc3n2)CC1 [sotrastaurin]
Procedure, shortened: as §1

Measured: log2 fold change

NFIC (UniProt P08651)
UniProt P08651, sequence (P08651 whole entry, looked up): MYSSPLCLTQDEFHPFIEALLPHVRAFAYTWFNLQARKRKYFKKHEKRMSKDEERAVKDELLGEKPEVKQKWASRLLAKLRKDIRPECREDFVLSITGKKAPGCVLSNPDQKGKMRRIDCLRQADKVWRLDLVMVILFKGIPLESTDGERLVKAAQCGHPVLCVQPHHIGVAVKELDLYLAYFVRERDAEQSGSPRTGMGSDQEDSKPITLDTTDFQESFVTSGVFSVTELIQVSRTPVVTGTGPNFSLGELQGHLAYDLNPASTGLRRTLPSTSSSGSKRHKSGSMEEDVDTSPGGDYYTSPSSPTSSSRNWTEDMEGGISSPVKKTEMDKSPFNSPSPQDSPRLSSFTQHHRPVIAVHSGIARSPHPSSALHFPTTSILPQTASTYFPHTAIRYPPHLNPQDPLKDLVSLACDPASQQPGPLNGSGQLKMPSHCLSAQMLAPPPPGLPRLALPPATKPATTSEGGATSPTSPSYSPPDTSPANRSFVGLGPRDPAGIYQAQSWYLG
inactive: ibrutinib -0.019 | [1] 0.014 | ralimetinib 0.009 | [2] -0.058 | [3] 0.235 | [4] -0.038 | [5] -0.044 | [6] 0.049 | [7] 0.04 | [8] -0.082 | vemurafenib -0.071 | [9] 0.014 | barasertib -0.106 | [10] 0.101 | volasertib -0.001 | [11] -0.01 | [13] 0.055 | saracatinib 0.049 | sotrastaurin -0.01
active: [12] -0.453

PAN2 isoform 2 (UniProt Q504Q3)
inactive: ibrutinib -0.141 | [1] 0.036 | ralimetinib 0.022 | [2] -0.022 | [3] -0.025 | [4] 0.022 | [5] 0.015 | [6] 0.012 | [7] -0.038 | [8] 0.027 | vemurafenib 0.072 | [9] 0.031 | barasertib 0.03 | [10] 0.041 | volasertib -0.132 | [11] 0.031 | [12] 0.006 | [13] -0.04 | saracatinib -0.021 | sotrastaurin 0.018

N6AMT1 (UniProt Q9Y5N5)
UniProt Q9Y5N5, sequence (Q9Y5N5 whole entry, looked up, one chain of several): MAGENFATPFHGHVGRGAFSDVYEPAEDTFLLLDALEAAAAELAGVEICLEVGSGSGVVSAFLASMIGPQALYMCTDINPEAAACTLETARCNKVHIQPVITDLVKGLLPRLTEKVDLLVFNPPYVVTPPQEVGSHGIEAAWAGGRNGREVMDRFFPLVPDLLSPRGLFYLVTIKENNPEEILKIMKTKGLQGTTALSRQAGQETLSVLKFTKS
inactive: ibrutinib 0.103 | [1] -0.03 | ralimetinib 0.005 | [2] -0.006 | [3] 0.009 | [4] -0.045 | [5] -0.026 | [6] 0.01 | [7] 0.024 | [8] 0.027 | vemurafenib 0.201 | [9] -0.016 | barasertib 0.113 | [10] 0.005 | volasertib -0.04 | [11] 0.006 | [12] -0.047 | [13] -0.048 | saracatinib 0.019 | sotrastaurin 0.038

MTMR6 (UniProt Q9Y217)
UniProt Q9Y217, sequence (Q9Y217 whole entry, looked up): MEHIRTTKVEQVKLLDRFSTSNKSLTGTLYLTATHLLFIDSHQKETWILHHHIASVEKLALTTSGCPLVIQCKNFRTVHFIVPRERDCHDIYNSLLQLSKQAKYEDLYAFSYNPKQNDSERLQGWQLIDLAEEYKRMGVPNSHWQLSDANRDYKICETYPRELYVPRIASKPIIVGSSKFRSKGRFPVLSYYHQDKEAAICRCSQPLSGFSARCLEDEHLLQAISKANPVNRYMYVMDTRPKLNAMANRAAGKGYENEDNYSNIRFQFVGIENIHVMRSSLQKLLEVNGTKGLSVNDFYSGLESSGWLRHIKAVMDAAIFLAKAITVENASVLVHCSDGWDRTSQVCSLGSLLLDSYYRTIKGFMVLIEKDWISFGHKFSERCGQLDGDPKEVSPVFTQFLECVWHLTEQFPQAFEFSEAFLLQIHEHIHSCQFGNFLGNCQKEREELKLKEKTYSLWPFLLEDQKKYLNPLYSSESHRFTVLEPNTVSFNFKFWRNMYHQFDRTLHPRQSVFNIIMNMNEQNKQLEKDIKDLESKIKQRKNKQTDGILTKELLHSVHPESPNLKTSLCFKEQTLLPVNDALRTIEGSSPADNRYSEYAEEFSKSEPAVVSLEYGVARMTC
inactive: ibrutinib 0.011 | [1] -0.02 | ralimetinib 0.041 | [2] 0.026 | [3] 0.043 | [4] -0.044 | [5] 0.006 | [6] 0.121 | [7] 0.011 | [8] -0.006 | vemurafenib 0.038 | [9] 0.012 | barasertib 0.018 | [10] 0.006 | volasertib -0.024 | [11] -0.055 | [12] 0.217 | [13] -0.08 | saracatinib 0.024 | sotrastaurin 0.087

NCAPG2 (UniProt Q86XI2)
UniProt Q86XI2, sequence (Q86XI2 whole entry, looked up): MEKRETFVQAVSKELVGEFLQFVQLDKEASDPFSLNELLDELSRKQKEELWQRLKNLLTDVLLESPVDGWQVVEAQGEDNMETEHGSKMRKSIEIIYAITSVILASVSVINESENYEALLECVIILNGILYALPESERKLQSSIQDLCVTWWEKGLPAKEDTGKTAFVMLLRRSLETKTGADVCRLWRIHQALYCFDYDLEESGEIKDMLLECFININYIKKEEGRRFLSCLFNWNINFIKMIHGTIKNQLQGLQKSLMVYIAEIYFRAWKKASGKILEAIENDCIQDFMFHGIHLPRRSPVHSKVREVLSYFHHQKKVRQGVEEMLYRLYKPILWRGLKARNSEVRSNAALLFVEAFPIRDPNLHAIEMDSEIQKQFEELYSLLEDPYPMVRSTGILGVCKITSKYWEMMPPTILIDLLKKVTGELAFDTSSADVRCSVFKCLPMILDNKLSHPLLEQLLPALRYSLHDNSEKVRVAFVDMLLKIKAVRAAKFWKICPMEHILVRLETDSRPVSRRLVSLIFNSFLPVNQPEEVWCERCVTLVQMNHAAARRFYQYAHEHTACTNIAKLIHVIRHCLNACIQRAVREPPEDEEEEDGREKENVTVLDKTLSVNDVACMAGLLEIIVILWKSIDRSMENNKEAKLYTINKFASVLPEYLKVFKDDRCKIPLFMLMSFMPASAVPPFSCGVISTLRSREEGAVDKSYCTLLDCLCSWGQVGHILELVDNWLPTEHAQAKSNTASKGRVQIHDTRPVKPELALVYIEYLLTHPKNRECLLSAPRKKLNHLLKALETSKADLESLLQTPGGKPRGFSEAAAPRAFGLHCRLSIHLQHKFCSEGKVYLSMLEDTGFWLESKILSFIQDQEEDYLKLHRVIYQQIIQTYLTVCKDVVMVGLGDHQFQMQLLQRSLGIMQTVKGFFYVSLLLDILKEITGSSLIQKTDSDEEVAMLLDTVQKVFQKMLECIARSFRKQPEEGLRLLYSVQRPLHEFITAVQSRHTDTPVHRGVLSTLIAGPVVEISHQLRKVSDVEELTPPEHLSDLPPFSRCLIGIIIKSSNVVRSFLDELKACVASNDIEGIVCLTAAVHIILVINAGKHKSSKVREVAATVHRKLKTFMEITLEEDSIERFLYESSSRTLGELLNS
inactive: ibrutinib 0.012 | [1] -0.029 | ralimetinib 0.018 | [2] 0.006 | [3] -0.009 | [4] 0.015 | [5] 0.05 | [6] -0.017 | [7] 0.001 | [8] -0.002 | vemurafenib 0.015 | [9] 0.044 | barasertib 0.016 | [10] -0.055 | volasertib -0.006 | [11] 0.025 | [12] -0.139 | [13] 0.074 | saracatinib 0.027 | sotrastaurin 0.027

NIFK (UniProt Q9BYG3)
UniProt Q9BYG3, sequence (Q9BYG3 whole entry, looked up): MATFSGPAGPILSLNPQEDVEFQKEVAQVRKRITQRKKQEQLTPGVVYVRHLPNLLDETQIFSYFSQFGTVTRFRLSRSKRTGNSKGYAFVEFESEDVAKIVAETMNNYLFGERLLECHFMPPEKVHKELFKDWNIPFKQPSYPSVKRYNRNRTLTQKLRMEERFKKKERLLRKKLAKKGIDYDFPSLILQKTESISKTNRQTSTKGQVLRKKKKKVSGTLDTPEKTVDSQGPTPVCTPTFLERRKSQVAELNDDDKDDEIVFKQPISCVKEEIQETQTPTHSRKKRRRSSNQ
inactive: ibrutinib 0.02 | [1] -0.039 | ralimetinib 0.022 | [2] 0.002 | [3] -0.001 | [4] 0.016 | [5] -0.035 | [6] -0.005 | [7] 0.016 | [8] 0.032 | vemurafenib 0.015 | [9] 0.036 | barasertib 0.033 | [10] 0.006 | volasertib -0.027 | [11] 0.009 | [12] 0.093 | [13] -0.045 | saracatinib 0.005 | sotrastaurin -0.018

OARD1 (UniProt Q9Y530)
UniProt Q9Y530, sequence (Q9Y530 whole entry, looked up): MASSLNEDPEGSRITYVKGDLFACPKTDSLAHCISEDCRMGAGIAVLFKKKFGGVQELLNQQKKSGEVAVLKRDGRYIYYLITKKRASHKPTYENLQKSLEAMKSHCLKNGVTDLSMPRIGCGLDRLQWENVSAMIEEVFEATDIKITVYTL
inactive: ibrutinib -0.013 | [1] 0.003 | ralimetinib 0.003 | [2] 0.002 | [3] -0.01 | [4] -0.027 | [5] -0.046 | [6] 0.032 | [7] 0.035 | [8] 0.011 | vemurafenib -0.011 | [9] 0.004 | barasertib -0.01 | [10] -0.01 | volasertib -0.031 | [11] 0.022 | [12] -0.056 | [13] -0.034 | saracatinib 0.006 | sotrastaurin 0.002

NNT (UniProt Q13423)
UniProt Q13423, sequence (Q13423 whole entry, looked up): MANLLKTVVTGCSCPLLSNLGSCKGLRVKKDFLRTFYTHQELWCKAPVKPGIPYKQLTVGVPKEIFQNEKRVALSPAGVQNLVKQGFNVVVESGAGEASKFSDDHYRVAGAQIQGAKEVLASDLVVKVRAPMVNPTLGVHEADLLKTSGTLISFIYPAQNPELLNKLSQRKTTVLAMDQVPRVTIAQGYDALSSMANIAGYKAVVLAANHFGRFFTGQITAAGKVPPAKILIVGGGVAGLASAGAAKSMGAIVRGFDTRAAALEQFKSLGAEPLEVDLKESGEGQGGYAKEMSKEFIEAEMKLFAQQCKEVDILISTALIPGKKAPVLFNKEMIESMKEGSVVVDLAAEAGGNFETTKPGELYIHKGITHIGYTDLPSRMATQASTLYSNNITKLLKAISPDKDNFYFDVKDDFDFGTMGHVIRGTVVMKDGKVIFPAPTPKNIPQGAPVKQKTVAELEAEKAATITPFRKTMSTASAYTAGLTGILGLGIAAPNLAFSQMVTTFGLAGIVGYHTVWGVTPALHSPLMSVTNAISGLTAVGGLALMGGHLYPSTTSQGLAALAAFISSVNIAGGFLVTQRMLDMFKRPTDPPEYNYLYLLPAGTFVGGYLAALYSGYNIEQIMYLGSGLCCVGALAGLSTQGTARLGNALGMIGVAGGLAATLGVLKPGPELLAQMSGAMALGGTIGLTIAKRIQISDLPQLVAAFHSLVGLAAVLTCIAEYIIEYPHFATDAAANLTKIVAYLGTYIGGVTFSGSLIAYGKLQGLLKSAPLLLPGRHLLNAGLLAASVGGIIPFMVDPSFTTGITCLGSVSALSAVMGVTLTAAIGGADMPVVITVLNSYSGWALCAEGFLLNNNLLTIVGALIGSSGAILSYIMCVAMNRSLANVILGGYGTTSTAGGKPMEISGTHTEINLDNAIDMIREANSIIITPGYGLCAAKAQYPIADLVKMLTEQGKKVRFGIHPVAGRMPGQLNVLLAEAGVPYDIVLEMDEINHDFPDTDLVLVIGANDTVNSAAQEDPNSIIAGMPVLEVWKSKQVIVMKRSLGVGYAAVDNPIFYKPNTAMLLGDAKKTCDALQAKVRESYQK
inactive: ibrutinib 0.012 | [1] -0.016 | ralimetinib -0.095 | [2] -0.01 | [3] -0.05 | [4] -0.011 | [5] -0.019 | [6] -0.007 | [7] 0.01 | [8] -0.009 | vemurafenib 0.012 | [9] -0.015 | barasertib 0.013 | [10] 0.022 | volasertib 0.031 | [11] -0.004 | [12] 0.041 | [13] -0.004 | saracatinib -0.025 | sotrastaurin -0.024
